# Compound activity deposited in PubChem BioAssay by several laboratories.
# Rows were chosen to be rich in hits. Some 1.5% of all compounds tested hit in one or more screens of this group.
# CCHF vOTU inh: blocks the CCHF virus ovarian tumor domain protease | CCHFV vOTU protease, Pep-AMC fluorescence | inhibition, % at 11.5 µM | 0.55% of 370,000 active | AID 651958; in the data active = inhibition above about 30%
# DUSP3 inh: DUSP3 (human) phosphatase inhibition; AID 1654; 0.52% of 290,000 active; inhibition, % at 13.3 µM; P51452; recombinant VHR phosphatase, pNPP absorbance; in the data active = inhibition above about 50%
# Target sequence (P51452 whole entry, looked up): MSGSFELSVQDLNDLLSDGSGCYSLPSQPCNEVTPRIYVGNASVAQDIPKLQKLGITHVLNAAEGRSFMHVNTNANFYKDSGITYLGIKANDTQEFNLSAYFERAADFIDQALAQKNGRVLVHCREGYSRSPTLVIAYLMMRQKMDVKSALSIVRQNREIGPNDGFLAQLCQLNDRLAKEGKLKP
# TcdB GH inh: inhibitors of Clostridioides difficile toxin B glycohydrolase; P18177; TcdB glycohydrolase enzymatic assay, plate reader; inhibition, % at 9.99 µM; 0.24% of 350,000 active; AID 652162; in the data active = inhibition above about 10%
# PrPC TRFRET: reduces human prion protein on the cell surface; P04156; cell surface PrPC, TR-FRET read-out; inhibition, % at 13.8 µM; 0.43% of 370,000 active; AID 720596; in the data active = inhibition above about 24%
# PriA SSB inh: K. pneumoniae PriA-SSBct interaction inhibition. AlphaScreen SSBct-PriA binding, biotinylated peptide. inhibition, % at 33 µM. 0.6% of 430,000 active. AID 1272365; in the data active = inhibition mostly above about 37%, no sharp cut-off; inactive = mostly below about 20%
# BH1578 lux ind: induces V. cholerae light production without autoinducers; V. cholerae BH1578 lux reporter, luminescence, 6 h; activation, % at 18.7 µM; 0.16% of 350,000 active; AID 588436; in the data active = activation mostly above about 9.7%, no sharp cut-off
# A number is an active result; - = inactive; . = no result shown.
SMILES,CCHF vOTU inh,DUSP3 inh,TcdB GH inh,PrPC TRFRET,PriA SSB inh,BH1578 lux ind
CCOC(=O)c1cc(NC(=O)C2C3CCC(O3)C2C(=O)O)cc(C(=O)OCC)c1 (stereo not drawn),-,-,-,-,53,-
COc1ccc(C2NC(=S)N(c3ccccc3)C(C)=C2C(=O)Nc2ccccc2)cc1 (stereo not drawn),-,-,.,-,-,-
c1ccc2c(CNc3ccc(CNc4ncn[nH]4)cc3)cccc2c1,-,-,.,-,39.6,.
C=c1c(=C2N=C(c3ccc(Cl)cc3)NO2)sc2ncn(CC(=O)Nc3ccccc3F)c(=O)c12,.,.,.,.,-,.
O=[N+]([O-])c1cc(CN2CCOCC2)c2cccnc2c1O,.,-,.,.,92.4,.
Fc1cc2cccnc2c(F)c1F,.,.,.,.,-,.
CCCCn1c(N)c(-c2nc3ccccc3o2)c2c([N+](=O)[O-])nn(C)c(=O)c21,-,55.4,-,-,-,-
CCOCCCNC(=O)C(NC(=O)c1ccc(NC(C)=O)cc1)c1ccc(C)cc1 (stereo not drawn),-,-,-,-,-,-
CCN1CCN(C(=S)c2ccc(Br)cc2)CC1,-,51.7,-,-,-,-
COc1ccccc1C=C1SC(=S)NC1=O,-,.,10.6,-,-,-
Cc1ccccc1C1CCN(C(=O)c2cc(-c3cccs3)nn2C)CCS1 (stereo not drawn),.,.,.,.,-,.
C[C@](O)(CNC(=O)c1cccc(Br)c1)c1ccccc1,.,.,.,.,-,.
Cc1cc(C(=O)CSc2nnnn2-c2ccccc2)c(C)n1-c1ccc2c(c1)OCO2,-,-,11,-,-,-
CC(C)C(=O)NNC(=O)c1ccccn1,-,-,-,-,-,-
CC(=O)c1ccc(NC(=O)/C(=C\c2ccccc2)NC(=O)/C=C/c2ccccc2)cc1,-,-,.,-,-,-
COc1ccc(C(N)=NOC(=O)c2ccc(OC)c([N+](=O)[O-])c2)cc1OC,.,.,.,.,-,.
O=C1c2ccccc2-c2onc3c(N4CCN(CCO)CC4)cc(N4CCN(C(=O)c5ccco5)CC4)c1c23,-,-,-,-,80.3,-
CCOC(=O)C1CCN(c2ccc(S(=O)(=O)C(F)(F)F)cc2[N+](=O)[O-])CC1,.,.,.,.,35,.
O=[N+]([O-])c1cc(Cl)ccc1NCCc1ccccn1,-,-,-,-,54.6,-
COC(=O)C(Cc1ccccc1)NC(=O)CSc1nc(C)cc(=O)[nH]1 (stereo not drawn),-,-,22,-,-,-
FC(F)(F)c1ccc(CN2CCCCCC2)cc1,-,52,-,-,-,-
Cc1noc(C)c1C(=O)N1CCN(c2ccc(-c3noc(C(C)C)n3)cn2)CC1,.,.,.,.,-,.
COc1cc(OC)c(NC2=CC(=O)C(=O)c3ccccc32)cc1Cl,-,-,-,-,-,-
CC1=C(C(=O)Nc2ccccc2)C(c2ccc(O)cc2)N2C(=O)CSC2=N1 (stereo not drawn),-,-,.,-,-,23
O=C1CCC(=O)N1CC(=O)N(Cc1cccnc1)c1nc2cc3c(cc2s1)OCO3,.,.,.,.,-,.
SMILES,CCHF vOTU inh,DUSP3 inh,TcdB GH inh,PrPC TRFRET,PriA SSB inh,BH1578 lux ind
C=CCSC1=N/C(=C\c2cccnc2)C(=O)N1c1ccc(OC)cc1,-,-,.,-,-,-
CCCCC(CC)C(=O)Nc1ccc(Nc2ccccc2)cc1 (stereo not drawn),-,-,.,-,-,-
COc1ccc(Cl)cc1C(=O)Nc1ccc2c(c1)CN(C(=O)c1cccs1)CC2,.,.,.,.,-,.
Cc1nc(-c2cccs2)sc1CNC(=O)[C@H](C)Oc1ccccc1F,.,.,.,.,-,.
O=C(NC(c1ccccc1)c1ccccc1)N(Cc1cnc2ccccn12)c1ccccc1,.,.,.,.,44.0,.
COc1ccc(/C=C2\SC(=S)N(CCC(=O)N(CCO)Cc3ccccc3)C2=O)cc1OC,-,57.3,-,-,-,-
CC(=O)c1ccc(OCc2cc(C(=O)N3CCC[C@H]3CO)no2)cc1,-,60,-,-,-,-
CC(=O)Nc1ccc(S(=O)(=O)Nc2nc3ccccc3nc2-n2ccc(=NC(=O)c3ccc(F)cc3)cc2)cc1,-,-,16,-,-,-
O=[N+]([O-])c1cc(S(=O)(=O)Nc2ccccc2)ccc1N1CCN(c2ccc(O)cc2)CC1,-,-,-,-,42.9,-
CS(=O)(=O)Nc1ccc(N2CCN(c3ccc(C(F)(F)F)cn3)CC2)nc1,-,-,-,-,-,-
CCCNC(=O)c1ccc2nc(N)sc2c1,.,.,.,.,87.3,.
Cc1ccccc1CSc1nccn1-c1ccccc1,-,-,.,-,49.5,-
COc1ccc2sc(N3CC(C(=O)NCc4ccccn4)C3)nc2c1,.,.,.,.,-,.
O=C(c1cc2cc([N+](=O)[O-])ccc2oc1=O)N1CCc2ccccc2C1,.,.,.,.,-,.
COC(=O)c1ccccc1NC(=O)C(=O)NCc1ccncc1,-,56.3,-,-,-,-
COc1cc2ncnc(NCc3ccco3)c2cc1OC,-,-,-,-,-,-
C#CCn1c(=NC(=O)c2ccccc2[N+](=O)[O-])sc2cccc(Cl)c21,.,.,.,.,-,.
S=C1SCN(Cc2ccccn2)CN1Cc1ccco1,-,-,.,-,48,-
CC1=C(C(=O)Nc2ccccc2)[C@H](c2ccc(Cl)cc2)N2C(=O)CSC2=N1,.,.,.,.,-,.
CNC(=S)N/N=C/c1c(C(=O)OC)cnn1-c1ccc(F)cc1F,-,-,12,-,.,-
NS(=O)(=O)c1ccc(NN=C/C=C/c2ccccc2[N+](=O)[O-])cc1,.,.,.,.,47.8,.
Cc1ccc(NC(=O)CN2CCC(C(=O)c3ccc(F)cc3)CC2)cc1,-,-,.,-,-,-
CCCCNC(=O)COC(=O)c1ccc(NC(C)=O)cc1,-,-,-,-,-,-
Oc1ccc(CSC2CCCCC2)c2cccnc12,.,.,.,.,69.2,.
CN(CC#CCNC(=O)COc1ccc(Cl)cc1)Cc1ccccc1,.,.,.,.,-,.
SMILES,CCHF vOTU inh,DUSP3 inh,TcdB GH inh,PrPC TRFRET,PriA SSB inh,BH1578 lux ind
CCc1ccc(Nc2n[n+](-c3ccccc3)c(-c3ccc(OC)c(Br)c3)s2)cc1,-,-,11,-,56,-
Cc1cc(C=O)c(C)n1-c1ccc(NC2CCCC2)c([N+](=O)[O-])c1,-,.,-,-,67.5,-
Oc1c(Cl)cc(Cl)cc1C=Nc1nccs1,.,.,.,.,56,.
Cn1cccc(C(=O)NCCc2csc(-n3cccn3)n2)c1=O,.,.,.,.,-,.
Nc1ccccc1-c1n[nH]c(-c2ccccn2)n1,.,.,.,.,107.0,.
COc1ccc(Nc2ccc3c(c2)=NC2(CCCCC2)[N+]=3[O-])cc1,-,-,.,-,65.3,-
COC(=O)c1sc(-c2ccccc2)cc1NC(=O)c1ccno1,.,.,.,.,-,.
COc1ccc(NC(=O)C(=O)NCC(c2ccsc2)N2CCc3ccccc3C2)cc1OC (stereo not drawn),.,.,.,.,-,.
c1ccc(Nc2cccc(Nc3ccccc3)c2)cc1,-,-,.,-,66.0,-
Cc1ccc(C(=O)NCCn2nc(-c3ccco3)ccc2=O)cc1C,.,.,.,.,-,.
COc1cc2c(cc1O)CC[n+]1cc3c(OC)c(OC)ccc3cc1-2,-,-,13,-,-,-
N#C/C(=C/c1ccc([N+](=O)[O-])cc1)C(=O)Nc1ccccc1I,.,.,.,.,-,.
CCCn1c(O)c(N=NC(=O)CNC(=O)/C=C/c2ccc(OC)cc2)c2ccccc21,-,-,-,-,-,80.2
O=C(Nc1nc2c(s1)COc1ccccc1-2)c1ccno1,.,.,.,.,-,.
O=C(CCCn1nc(-c2ccccc2)ccc1=O)Nc1cccc(F)c1,.,.,.,.,-,.
